Screening results as filed in PubChem.
KDM5B inh: blocks human KDM5B histone demethylase activity | Potency, µM (top dose mostly 57.7 µM), usual class: inhibitors | Q9UGL1 | actives 2.6% (n = 220,000) | KDM5B demethylase, FDH-coupled NADH fluorescence (FDH is formaldehyde dehydrogenase); active = well fitted inhibition curve with a large enough effect; note: nearly all actives have a fitted effect of over 70% in size
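Measured: NADH fluorescence change, 30 min, RT. System: KDM5BΔAP 200 nM final, H3K4me3 peptide, α-KG, Fe(II), ascorbate, NAD⁺ plus FDH, pH 7.5 HEPES. Compounds: titrated, 10 min pre-incubation with enzyme.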
Of the large screens only hits and unclear results are named; the others gave an inactive call. The full list was thinned out, with hits kept by preference.

COc1ccccc1-c1cc([C@H]2CN3CC[C@H]2C[C@@H]3COC(=O)Nc2ccc(C(C)C)cc2)n(C)n1	none
NC(=O)CN1C(=O)CO[C@H]2CN(Cc3ccccn3)C[C@H]21	none
COc1ccccc1-c1cc([C@H]2CN3CC[C@H]2C[C@@H]3CNC(=O)c2cccs2)n(C)n1	none
Cc1nc(-c2ccc(N(C)C)cc2)cc([C@H]2CN3CC[C@H]2C[C@@H]3CNC(=O)N2CCOCC2)n1	KDM5B inh 28µM
O=C1NC2(CCN(Cc3cccnc3)C2)Oc2ccccc21 (configuration not stated)	none
CCCNC(=O)OC[C@H]1C[C@@H]2CCN1C[C@@H]2c1cc(-c2ccccc2OC)nc(C)n1	KDM5B inh 35.5µM
CCC(CC)C(=O)NC[C@H]1C[C@@H]2CCN1C[C@@H]2c1cc(-c2ccccc2Br)nc(C)n1	none
O=S(=O)(c1ccc(F)cc1)N1[C@H]2CC[C@@H]1c1cncnc1C2	none
O=C1CO[C@H]2CN(Cc3ncc[nH]3)C[C@H]2N1Cc1ccccn1	KDM5B inh 35µM
CCCNC(=O)OC[C@H]1C[C@@H]2CCN1C[C@@H]2c1cc(-c2ccc(F)cc2)nc(C)n1	none
COc1cc2c(cc1OC1CCCC1)NC(=O)C21CCN(c2ccc(C#N)cn2)CC1	KDM5B inh 31.6µM
COc1ccccc1-c1cc([C@H]2CN3CC[C@H]2C[C@@H]3CNC(=O)CCC(=O)O)nc(C)n1	KDM5B inh 31.6µM
Cc1cc(C[N+](C)(C)C)oc1C	none
COc1cc2c(cc1Oc1ccccc1)NC(=O)C21CCN(C(=O)c2scnc2C)CC1	none
O=C(COC(=O)CCc1nc2ccccc2s1)Nc1ccc(Cl)cc1C(=O)c1ccccc1	none
COc1ccc2c(c1)C1(CCNC1)C(=O)N2 (configuration not stated)	none
CCn1cc(CN2CCN(C(=O)Cc3cccs3)CC2)ccc1=O	KDM5B inh 12.6µM
O=C(Nc1ccccc1)N1C[C@@H]2C[C@H](C1)c1c(-c3cncnc3)ccc(=O)n1C2	none
CN(C)CCCC(=O)N1C2CCC1CN(Cc1cccnc1)C2	none
CC(=O)c1ccc(NC(=O)NC[C@H]2C[C@@H]3CCN2C[C@@H]3c2cc(-c3ccco3)nc(C)n2)cc1	none
COc1ccc(NC(=O)N2[C@H]3CC[C@@H]2c2cncnc2C3)c(C)c1	none
N#Cc1cccc(-c2ccc3n(c2=O)C[C@H]2C[C@@H]3CN(C(=O)CSCC(=O)O)C2)c1	KDM5B inh 35µM
O=C1CO[C@H]2CN(Cc3ccccc3)C[C@H]2N1Cc1ccccn1	none
COc1ccc(-c2ccc(=O)n3c2[C@@H]2C[C@@H](CN(C(=O)NC4CCCCC4)C2)C3)cc1	none
COc1ccccc1-c1cc([C@H]2CN3CC[C@H]2C[C@@H]3COC(=O)Nc2ccccc2)n(C)n1	none
COCC(=O)NC[C@H]1C[C@@H]2CCN1C[C@@H]2c1cc(-c2ccccc2)nc(C)n1	none
Cc1[nH]c2ccccc2c1/C=C/[N+](=O)[O-]	none
Cc1noc(C)c1COc1ccc(CC(=O)N2CCN(CC(=O)N3CCCCC3)CC2)cc1	none
CC(C)(c1ccccc1)c1ccc(O)c(C(C)(C)c2ccccc2)c1	none
O=[S+]1([O-])NC2(CCN(Cc3cccs3)C2)COc2ccncc21 (configuration not stated)	none
Cc1nc(-c2ccccc2)cc([C@H]2CN3CC[C@H]2C[C@@H]3CNC(=O)C(C)(C)C)n1	none
N#Cc1ccc(NC(=O)CCC2CCCCC2)cc1Cl	none
COC(=O)c1ccc(Cl)cc1NC(=O)N(Cc1ccc(C)o1)C1CCN(Cc2ccccc2)CC1	none
N[n+]1cn[nH]c1	none
CCn1cc(CN2CCN(C(=O)Cc3c(C)noc3C)CC2)ccc1=O	KDM5B inh 11.2µM
CCC(CC)c1cc([C@H]2CN3CC[C@H]2C[C@@H]3CNC(=O)COc2ccccc2)nc(-c2ccncc2)n1	KDM5B inh 25µM
C[N+](C)(C)Cc1cccs1	none
CC(=O)Nc1ccc(S(=O)(=O)NC[C@H]2C[C@@H]3CCN2C[C@@H]3c2cc(-c3ccccc3Br)nc(C)n2)cc1	none
COc1cncc(-c2cc3c(cc2OC)C2(CCN(C(C)=O)CC2)C(=O)N3)c1	none
COc1cccc([C@H]2CN(C(=O)OCC(C)C)[C@@H]3C4CCN(CC4)[C@H]23)c1	none
CN(C)C(=O)Oc1ccc2cc(-c3ccccc3)c(=O)oc2c1	none
Cc1cccc(OCC(=O)N2[C@H]3CC[C@@H]2c2cnc(C)nc2C3)c1	none
Cc1nc(-c2ccccc2Br)cc([C@H]2CN3CC[C@H]2C[C@@H]3CNC(=O)C2CC2)n1	none
Cc1nc(-c2ccccc2)cc([C@H]2CN3CC[C@H]2C[C@@H]3CNC(=O)CCCC(=O)O)n1	none
Cc1cc(O)c2c(C)c(CC(=O)N3CCN(C)CC3)c(=O)oc2c1	none
COc1ccc(-c2cc([C@H]3CN4CC[C@H]3C[C@@H]4CNC(=O)NC(C)C)nc(C)n2)cc1OC	KDM5B inh 32µM
O=C(Nc1ccccc1)c1cn(Cc2ccccc2)nn1	none
COc1ccccc1-c1cc([C@H]2CN3CC[C@H]2C[C@@H]3COC(=O)NC2CCCCC2)nc(C)n1	KDM5B inh 28.2µM
N#Cc1ccccc1S(=O)(=O)N1C[C@@H]2C[C@H](C1)c1ccc(-c3ccc(Cl)cc3)c(=O)n1C2	KDM5B inh 35.5µM
COc1ccc(CNC[C@H]2C[C@@H]3CCN2C[C@@H]3c2cc(-c3ccc(F)cc3)nn2C)cc1	none
CC(C)CN1CCN(c2ccc(Cl)nn2)C(=O)C1	none
Cc1ccc(OCC(=O)N2CCN(Cc3ccc(=O)n(C)c3)CC2)cc1	none
COc1ccc(NC(=O)NC[C@H]2C[C@@H]3CCN2C[C@@H]3CN2CCN(c3ncccn3)CC2)cc1	none
CC(=O)c1cccc(NC(=O)OC[C@H]2C[C@@H]3CCN2C[C@@H]3c2cc(C3CCCC3)nc(C)n2)c1	none
O=C1Nc2ccccc2CC12CN(Cc1ccncc1)C2	none
O=C1Nc2ccccc2CNC12CCN(Cc1ccncc1)CC2	none
CN1C[C@@H]2OCC(=O)N[C@@H]2C1	none
Cc1nc(-c2ccco2)cc([C@H]2CN3CC[C@H]2C[C@@H]3CNC(=O)C2CC2)n1	KDM5B inh 35µM
O=C(Cc1c(F)cccc1Cl)N1[C@H]2CC[C@@H]1c1cnc(-c3ccccc3)nc1C2	none
COc1ccc(-c2cc([C@H]3CN4CC[C@H]3C[C@@H]4COC(=O)NC(C)C)n(C)n2)cc1OC	none
COc1cc2c(cc1Oc1ccccc1)NC(=O)C21CCN(Cc2ccccc2)CC1	none
CSc1ccc(C2SCC(=O)Nc3n[nH]c(C)c32)cc1 (configuration not stated)	none
Cc1nc(-c2cccs2)cc([C@H]2CN3CC[C@H]2C[C@@H]3CNC(=O)c2ccc(N(C)C)cc2)n1	none
CN1C(=O)CO[C@H]2CN(Cc3ccccn3)C[C@H]21	KDM5B inh 40µM
COc1ccccc1-c1cc([C@H]2CN3CC[C@H]2C[C@@H]3CNC(=O)COc2ccccc2)n(C)n1	none
COc1cc2c(cc1Oc1ccccc1)NC(=O)C21CCN(CCC(C)C)CC1	none
N#Cc1ccccc1S(=O)(=O)N1C[C@@H]2C[C@H](C1)c1c(-c3ccccc3F)ccc(=O)n1C2	none
CCC(CC)c1cc([C@H]2CN3CC[C@H]2C[C@@H]3CNC(=O)Cc2cccs2)nc(-c2ccncc2)n1	none
Cc1nc(-c2ccccc2)cc([C@H]2CN3CC[C@H]2C[C@@H]3CNC(=O)c2cccs2)n1	none
COc1cncc(CN2CCC3(CC2)C(=O)Nc2cc(Oc4ccccc4)c(OC)cc23)c1	none
